Compounds without any hit were thinned out: in the full panel of roughly 83,000, 20% have a hit.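 96-well plates, one dose, 48 hours. Percent growth reported; active if below 10.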 Values without a mark were called inactive. Activity calls are given as the source filed them.
Test system: HOP-92 NSCLC
Test: NCI-60 one-dose screen, 48 h (100 = growth as untreated, 0 = no growth, -100 = all killed)
Conditions: 10 µM unless noted

Row | SMILES | growth
1 | NC(=O)n1c(=O)n(-c2cccc(C(F)(F)F)c2)c(=O)c2cc(-c3ccc(F)cc3F)ccc21 | -36.3% (active)
2 | Cn1c(SCC(=O)c2ccco2)nc2ccccc2c1=O | 90.6%
3 | C=C(C)[C@@H]1CC[C@]2(C(=O)O)CC[C@]3(C)[C@H](CC[C@@H]4[C@@]5(C)C/C(=C/c6ccccn6)C(=O)C(C)(C)[C@@H]5CC[C@]43C)[C@@H]12 | 34.7%
4 | CCc1cc2c(cc1Cl)nc1c(=O)[nH]c(=O)nc-1n2CCOCC(C)(C)C | 110%
5 | O=C(Nc1ccc(N2CCOCC2)cc1)Nc1ccc2c(ccn2C(=O)c2cccc(F)c2)c1 | 31.4%
6 | C#CCOc1cccc(-c2nc(N)nc(Nc3ccccc3SSc3ccccc3Nc3nc(N)nc(-c4cccc(OCC#C)c4)n3)n2)c1 | 87.6%
7 | CN1CCN(Cc2ccc(NC(=O)c3cncc(C#Cc4cnc5ccc(OCCCS(C)(=O)=O)nn45)c3)cc2C(F)(F)F)CC1 | -27.3% (active)
8 | CNC(=O)c1cc(-n2ccc3cc(NC(=O)Nc4ccc(N5CCN(C)CC5)c(C(F)(F)F)c4)ccc32)ccn1 | 71.1%
9 | Nc1cc(C(=O)N/N=C\c2ccc(OC(F)F)c(OC3CCCC3)c2)nn1CC(O)c1ccccc1 (configuration not stated) | 84.1%
10 | CNC(=O)Nc1ccc(Nc2cc(-c3ccc(-n4cccn4)cc3)[nH]n2)c(C)c1 | 173%
11 | Cc1nc(/N=C(N)/N=C(\N)c2cccc(Br)c2)sc1C | 88%
12 | Brc1cccc(-c2cc(-c3ccc4c(c3)OC=CO4)[nH]n2)c1 | 96.3%
